# Sampled rows, rich in hits. Any-hit rate of the full collection: about 2.7%.
# ATG4B inhibitor = inhibitors of human ATG4B cysteine protease | AID 504462 | ATG4B cleavage of LC3-PLA2, NBD-HPC fluorescence, 1 h | inhibition, % at 8.33 µM | 340,000 tested, 0.51% active; in the data active = inhibition above about 40%
# CendR NRP1 mod = modulators of CendR peptide binding to human neuropilin-1; O14786; FAM-RPARPAR peptide binding to NRP-1, fluorescence polarization; inhibition, % at 25 µM; 360,000 tested, 0.85% active;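 active = inhibition or corrected inhibition above about 18%, plus a signal ratio from 0.5 to 1.5, limit read from the data, passing the limit was not always enough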
# Target sequence (O14786 whole entry, looked up): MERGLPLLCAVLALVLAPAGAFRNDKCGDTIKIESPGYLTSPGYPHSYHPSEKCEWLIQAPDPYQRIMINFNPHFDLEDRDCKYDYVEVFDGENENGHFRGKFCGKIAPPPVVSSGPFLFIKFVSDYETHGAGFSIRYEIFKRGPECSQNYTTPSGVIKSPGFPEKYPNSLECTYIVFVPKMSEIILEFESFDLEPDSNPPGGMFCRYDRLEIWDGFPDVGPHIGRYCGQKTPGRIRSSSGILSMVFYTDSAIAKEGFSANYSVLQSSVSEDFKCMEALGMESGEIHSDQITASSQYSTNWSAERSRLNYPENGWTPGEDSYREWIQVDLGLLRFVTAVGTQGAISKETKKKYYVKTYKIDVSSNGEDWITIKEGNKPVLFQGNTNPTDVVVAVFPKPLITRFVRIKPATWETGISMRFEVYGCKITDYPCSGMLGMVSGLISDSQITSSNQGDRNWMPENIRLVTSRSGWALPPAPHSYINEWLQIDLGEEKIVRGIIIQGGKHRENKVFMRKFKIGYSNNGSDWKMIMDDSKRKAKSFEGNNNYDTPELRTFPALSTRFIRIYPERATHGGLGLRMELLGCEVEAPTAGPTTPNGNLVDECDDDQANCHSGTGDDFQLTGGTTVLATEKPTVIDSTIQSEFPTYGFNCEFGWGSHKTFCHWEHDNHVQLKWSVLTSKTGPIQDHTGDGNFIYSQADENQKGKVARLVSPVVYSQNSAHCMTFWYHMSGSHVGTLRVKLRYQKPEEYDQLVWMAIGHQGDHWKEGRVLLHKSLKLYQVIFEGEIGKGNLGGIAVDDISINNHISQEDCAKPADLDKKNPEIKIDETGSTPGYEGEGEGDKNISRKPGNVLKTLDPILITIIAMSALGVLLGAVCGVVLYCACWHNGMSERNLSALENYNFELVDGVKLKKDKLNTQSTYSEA
# SKN-1 block = blocks SKN-1 activity in C. elegans | C. elegans VP596 Pgst-4::GFP/RFP ratio, acrylamide-induced, 24 h | 360,000 tested, 0.49% active | inhibition, % at 21.8 µM | AID 624304;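 active = interference check ratio from 0.5 to 1.5 plus GFP to RFP signal ratio inhibition reaching or exceeding a fixed threshold, cut at about 30% in these data, passing the limit was not always enough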
# MPTP block = permeability transition pore inhibition | inhibition, % at 10 µM | isolated mouse mitochondria, Ca2+ swelling absorbance, 30 min | 360,000 tested, 1.4% active;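 active = inhibition of 50% or more, scaled per plate between neutral and stimulator controls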;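 also: 0% = DMSO wells given calcium and 100% = 1 mM EGTA wells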
# CFTR F508del cor = CFTR F508del correction in bronchial cells; CFBE cells, YFP halide quenching; stimulated with forskolin plus potentiator P3; % fluorescence drop versus neutral controls; activity (quench increase), % at 7.58 µM; 350,000 tested, 0.36% active; AID 720511;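 active = mean added fluorescence quench of at least 8% versus neutral control, with both replicates also reaching 8%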;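 also: cells transiently co-express mutant CFTR-F508del with the halide-sensitive YFP; corrector assay measuring rescue of mutant channel to the surface after 24 h compound exposure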
# PLA2 ctr = counter-screen for ATG4B inhibitors: human phospholipase A2 | inhibition, % at 8.33 µM | shares compounds with ATG4B inhibitor | AID 588402 | 1,600 tested, 66% active | purified PLA2, NBD-C6-HPC fluorescence, 45 min; in the data active = inhibition above about 50%
# Numbers without * were called inactive; . = no result given.
SMILES,ATG4B inhibitor,CendR NRP1 mod,SKN-1 block,MPTP block,CFTR F508del cor,PLA2 ctr
Cc1nn(-c2cccc(C(F)(F)F)c2)c(Cl)c1/C=N/Nc1cccc(C(=O)O)c1,56.8*,3.9,-1.1,-0.1,.,66.7*
CO[C@@H]1CN(C)C(=O)c2cc(NC(=O)C3CCCC3)ccc2OC[C@H](C)N(C(C)=O)C[C@H]1C,.,.,.,.,0.5,.
O=C(NC(Cc1ccccc1)C(=O)O)OCC1c2ccccc2-c2ccccc21 (stereo not drawn),43.8*,-15.2,10.8,0.7,-1.8,62.8*
C=CCN1C(c2cccc(C(F)(F)F)c2)=CS/C1=C(/C#N)c1nnc(N2CCOCC2)n1-c1ccccc1,49.9*,-6.5,7.7,0.7,.,54.9*
N/C(Cc1ccc(Cl)c(Cl)c1)=N\OC(=O)c1cccs1,5.3,6.8,-15.7,0.0,.,.
Cc1ccccc1-c1nnn(Cc2ccc(F)cc2Cl)n1,43.8*,15.4,28.8,-0.5,0.3,46.4
Cc1noc(C)c1NC(=O)N(C)C[C@@H]1OCCCC[C@H](C)Oc2ccc(NC(=O)C3CCCCC3)cc2C(=O)N([C@@H](C)CO)C[C@H]1C,.,.,.,.,0.5,.
O=C1NC(c2cccc3ccccc23)Nc2ccc(Cl)cc21 (stereo not drawn),43.4*,-6.2,16.0,1.5,2.8,58.7*
CCN(CC)C(=N)/C(C#N)=N/Nc1ccc(C)cc1,-2.5,-2.9,-0.5,-0.5,-3.1,.
Cc1nc(CSc2ccc(Cl)cc2)cc(NCc2ccccc2)n1,72.8*,0.3,1.3,0.1,.,78.9*
CC(C)NC(=O)Nc1ccc2c(c1)C(=O)N([C@@H](C)CO)C[C@H](C)[C@H](CN(C)C(=O)Nc1ccccc1)OCCCC[C@@H](C)O2,.,.,.,.,2.1,.
COC(=O)/C=C1/S/C(=N/NC(=O)c2ccc(Cl)cc2Cl)NC1=O,1.4,-11.3,-0.9,0.1,-0.4,.
